# Compounds with a hit are over-represented: about 3.2% of the library has one in this group of screens.
# LGR2 inh: inhibitors of bursicon-induced LGR2 CRE-luciferase signal, primary screen, cell-based, HEK293, CRE-luciferase reporter, bursicon stimulation; Drosophila bursicon receptor LGR2 (rickets); bursicon-stimulated, 4 h; inhibition, % at 9.99 µM; 380,000 tested, 0.35% active; AID 720647, 2013;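 active = drop in luminescence signal, shown as inhibition above about 50% in the replicate tests, limit read from the data, passing the limit was not always enough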;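 also: agonist challenge used bursicon conditioned medium at about half maximal strength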
# LMP1 NFkB inh: EBV LMP1-driven NF-kappaB luciferase reporter inhibitors, primary screen, cell-based, luminescence, single point | LMP1-induced NF-kappaB luciferase reporter cells | inhibition, % at 12.5 µM | 350,000 tested, 0.69% active; in the data active = inhibition above about 41%;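 also: 0% = neutral control wells and 100% = reference inhibitor control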
# TROY NFkB inh: inhibitors of TROY-driven NF-kB signaling, primary screen, Q293 LMP1-TROYcd cells, NF-kB luciferase, uHTS | inhibition, % at 10 µM | AID 1347056, 2019 | 360,000 tested, 0.98% active | Q293 LMP1-TROYcd NF-kB luciferase reporter, 4 h;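 active = compounds whose plate-normalised and pattern-corrected inhibition of the luciferase reporter signal at the single screening dose is 50% or more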
# TWEAK-Fn14 inh: inhibitors of TWEAK-Fn14 signaling, primary screen, luciferase reporter cells, uHTS; TWEAK-stimulated Fn14 reporter cells, luciferase luminescence, 8 h; inhibition, % at 10 µM; 360,000 tested, 2% active; AID 1159606, 2016; in the data active = inhibition above about 50%
# PAX8 reporter: inhibitors of PAX8-driven TPO luciferase reporter, primary screen, RMG-I cells, single concentration. SteadyGlo, 24 h. 360,000 tested, 1.2% active. inhibition, % at 12.6 µM;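 active = mean replicate inhibition at least 60% with every replicate also reaching 60%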;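 also: luciferase light reporting Pax8 driven TPO promoter activity; plate controls were median of neutral control wells for no effect and mitoxantrone controls for full effect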
# EWS-Fli block: EWS/Fli-driven NR0B1 reporter inhibitors, primary screen, A673 cells, NR0B1 luciferase, luminescence, MLPCN library; viability-normalised; inhibition, % at 12.6 µM; 350,000 tested, 0.67% active;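 active = mean inhibition of at least 50% after viability correction, with every replicate also passing that limit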;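 also: firefly luciferase signal divided by Alamar Blue viability fluorescence both relative to DMSO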
# * marks the source's active call; other numbers are inactive results; ? = inconclusive; / = not tested or not shown; ! = not active in a repeat.
SMILES,LGR2 inh,LMP1 NFkB inh,TROY NFkB inh,TWEAK-Fn14 inh,PAX8 reporter,EWS-Fli block
Cc1sc2ncnc(NCC3CCCO3)c2c1C (configuration not stated),3,9,9,12,/,/
COc1ccc(CN(C)C[C@H]2Oc3ccc(NC(=O)Cn4cnnn4)cc3C(=O)N([C@H](C)CO)C[C@H]2C)cc1,3,/,/,/,-11,/
O=c1[nH]nnc2c1ncn2C1OC(CO)C(O)C1O (configuration not stated),4,/,10,0,97*,6
C[C@@H]1CN([C@H](C)CO)S(=O)(=O)c2ccc(C#Cc3ccccc3F)cc2O[C@@H]1CN(C)C(=O)Cc1ccccc1,10,-3,30,50*,38,16
O=C(/C=C/c1ccc(OCCCF)cc1)Nc1ccnc(-c2cccnc2)n1,/,5,52*,27,6,12
C[C@@H]1CCCCO[C@H](CN(C)CC2CCCCC2)[C@H](C)CN([C@@H](C)CO)C(=O)c2cc(NS(=O)(=O)c3ccc(F)cc3)ccc2O1,15,/,/,/,38,67*
O=[N+]([O-])c1ccc(NN=Cc2ccccc2O)nc1,-44,2,-30,14,-20,-81
C[C@@H]1CN([C@H](C)CO)C(=O)Cc2cc(NS(=O)(=O)c3ccccc3)ccc2O[C@@H]1CN(C)S(=O)(=O)c1ccc(F)cc1,-16,/,/,/,-6,10
COCC(=O)OCC(=O)N1N=C(c2ccc(Cl)cc2)CC1c1ccco1 (configuration not stated),-8,1,24,42,16,4
COC(=O)C1=C(C(=O)OC)[C@@H]2N(Cc3ccccc3)c3ccccc3[C@@]23C[C@@H](C(=O)OC)N(C(=O)c2ccc(Br)cc2)C3=N1,/,1,10,54*,/,/
COc1ccc(CCNC(=O)c2cc3c(=O)n4ccccc4nc3n(CCN3CCOCC3)c2=N)cc1,7,0,48,63*,-6,11
COc1cccc(-c2ccc3c(c2)[C@H]2[C@H](CCN2S(=O)(=O)c2cccc(OC)c2)[C@@H](CO)N3)c1,14,/,/,/,29,-6
COc1cccc(CN(C)C(=O)C(CCSC)NS(=O)(=O)c2ccc3c(c2)OCCO3)c1OC (configuration not stated),12,7,17,-4,70*,0
C[C@@H]1CCCCO[C@@H](CN(C)Cc2ccc(Cl)c(Cl)c2)[C@@H](C)CN([C@@H](C)CO)C(=O)c2cc(NC(=O)Nc3ccc(C(F)(F)F)cc3)ccc2O1,-26,/,/,/,73*,-10
C/C(=N\Nc1nc2ccccc2[nH]1)c1ccccn1,23,93*,25,5,68*,22
CNC(=O)c1nnsc1S(=O)(=O)c1ccc(Cl)cc1,103*,68*,69*,59*,107*,58*
C[C@H]1CCCCO[C@@H](CN(C)S(=O)(=O)c2ccc(Cl)cc2)[C@@H](C)CN([C@@H](C)CO)C(=O)c2cc(NC(=O)CCC(F)(F)F)ccc2O1,20,/,/,/,73*,7
O=C(Nc1nccs1)[C@H]1[C@H](CO)[C@H]2Cn3c(ccc(-c4cccnc4)c3=O)[C@H]2N1CC1CC1,-1,/,/,/,-28,-11
COCC(=O)N1CCCCN2[C@H](CO)[C@H](c3ccc(-c4cccc(C)c4)cc3)[C@@H]2C1,62*,/,/,/,-13,-4
CCCCC(=O)NC(c1ccc(N(C)C)cc1)c1ccc2cccnc2c1O (configuration not stated),12,34,6,9,86*,42
O=C(Nc1nc2c(s1)CCCC2)c1ccc(Br)s1,26,-24,6,55*,/,/
COC(=O)[C@]12CCCCC=C1N(Cc1cccc3ccccc13)C(=O)[C@H](CC(=O)NCc1ccccc1)C2,46,/,29,14,4,-14
Cc1cc([N+](=O)[O-])nn1Cc1ccc(C(=O)N/N=C/c2ccc(O)cc2O)cc1,15,-20,14,-12,63*,/
Cc1ccc(F)c(NC(=S)Nc2cccc3ccccc23)c1,-5,6,28,8,13,16
C[C@@H]1CN([C@H](C)CO)C(=O)c2cccc(NC(=O)Nc3ccc4c(c3)OCO4)c2O[C@@H]1CN(C)S(=O)(=O)c1cn(C)cn1,-16,/,/,/,/,-6
SMILES,LGR2 inh,LMP1 NFkB inh,TROY NFkB inh,TWEAK-Fn14 inh,PAX8 reporter,EWS-Fli block
Cc1csc(N/N=C/c2ccccn2)n1,69*,?,-4,72*,-1,42
c1ccc(-c2csc3ncnc(NCCCN4CCOCC4)c23)cc1,/,4,26,20,/,/
Nc1nc2ccccc2n1/N=C/c1cccnc1,/,2,-8,5,/,/
Cc1nc2sc3c(NCc4ccco4)ncnc3c2c2c1COC(C)(C)C2,/,10,55*,87*,/,/
CNC[C@H]1Oc2ccc(NS(=O)(=O)c3c(C)noc3C)cc2CC(=O)N([C@H](C)CO)C[C@H]1C,-18,/,/,/,/,/
COc1ccc(/C=N/NC(=O)C(=O)N2CCCCCC2)cc1,-38,12,5,8,-11,3
COc1ccc(C(C)=O)cc1CSc1nnc(C)s1,/,-6,11,6,/,/
COc1ccccc1-n1c(=O)c(C#N)c(-c2ccc([N+](=O)[O-])cc2)c2cc(C(=O)c3cc(F)ccc3O)cnc21,-2,3,8,1,-2,-3
CC(C)CC#Cc1ccc2c(c1)O[C@@H](CN(C)C(=O)Cc1cccnc1)[C@H](C)CN([C@@H](C)CO)S2(=O)=O,-2,/,/,/,33,-20
O=C(Nc1ccc(N2CCCCC2)cc1)c1ccc([N+](=O)[O-])o1,-12,-95,24,45,16,-1
O=C(C[C@H]1CC[C@@H]2[C@H](COC[C@@H](O)CN2Cc2ccccc2F)O1)N1CCc2ccccc2C1,-8,/,/,/,-6,7
Cc1ccc(C(=O)Nc2ncc(C)s2)s1,-3,-6,16,57*,2,4
CC(C)CC1NC(=S)N(Cc2ccccc2)C1=O (configuration not stated),12,7,2,-3,90*,15
C[C@H]1CCCCO[C@@H](CN(C)C(=O)Nc2ccc(C(F)(F)F)cc2)[C@@H](C)CN([C@@H](C)CO)C(=O)c2cc(NS(=O)(=O)c3ccc(F)cc3)ccc2O1,5,/,/,/,-21,-7
C[C@H]1CCCCO[C@H](CN(C)Cc2ccc(C(F)(F)F)cc2)[C@@H](C)CN([C@@H](C)CO)C(=O)c2cc(NS(=O)(=O)c3ccc(Cl)cc3)ccc2O1,18,/,/,/,93*,14
O=C(N=C1c2ccccc2CN1c1ccc(F)c(F)c1)c1cccnc1,-15,-14,-48,52*,-17,-30

# Assay outcomes as filed in PubChem.
